Assay outcomes (PubChem)
Most compounds without a hit are left out; they make up all but 7.4% or so of the library.
SNCA expr inh = inhibitors of alpha-synuclein (SNCA) gene expression. HEK-293 SNCA-luciferase knock-in, luminescence, 24 h. Potency, µM (highest dose often 57.2 µM), inactives show at the top dose activity change, negative = inhibition, usual class: inhibitors. actives 0.17% (n = 140,000);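 also: plate controls were DMSO cells for no effect and cell-free wells for full effect; nearly all actives have a fitted effect of over 45% in size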
NIH3T3 tox = NIH 3T3 cell cytotoxicity. AID 1345082. NIH 3T3 viability, CellTiter-Glo ATP luminescence, 48-72 h. Potency, µM (titrated, usually from 96.7 µM), for inactives: at the highest dose activity change, negative = cytotoxicity, most hits filed as inhibitors. actives 4.3% (n = 94,000); also: % is scaled to controls: 0 for no effect and ±100 for the full control effect; nearly all actives have a fitted effect of over 55% in size
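Cytotoxicity is measured as loss of cellular ATP: NIH 3T3 cells (400/well) are exposed to compound for 48 or 72 hr at 37 °C, then CellTiter-Glo luminescence is imaged after 10 min at room temperature.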
hNpr1 antagonist = human Npr1 receptor antagonism; P16066; HEK293 hNpr1 GloSensor cGMP, ANP-stimulated luminescence; Potency, µM (top dose mostly 46.3 µM), without a hit: at the highest dose activity change, negative = inhibition, hits mostly inhibitors; actives 1.6% (n = 76,000); calls by dose curve; also: % is scaled to controls: 0 for no effect and ±100 for the full control effect; nearly all actives have a fitted effect of over 60% in size
Target sequence (P16066 whole entry, looked up): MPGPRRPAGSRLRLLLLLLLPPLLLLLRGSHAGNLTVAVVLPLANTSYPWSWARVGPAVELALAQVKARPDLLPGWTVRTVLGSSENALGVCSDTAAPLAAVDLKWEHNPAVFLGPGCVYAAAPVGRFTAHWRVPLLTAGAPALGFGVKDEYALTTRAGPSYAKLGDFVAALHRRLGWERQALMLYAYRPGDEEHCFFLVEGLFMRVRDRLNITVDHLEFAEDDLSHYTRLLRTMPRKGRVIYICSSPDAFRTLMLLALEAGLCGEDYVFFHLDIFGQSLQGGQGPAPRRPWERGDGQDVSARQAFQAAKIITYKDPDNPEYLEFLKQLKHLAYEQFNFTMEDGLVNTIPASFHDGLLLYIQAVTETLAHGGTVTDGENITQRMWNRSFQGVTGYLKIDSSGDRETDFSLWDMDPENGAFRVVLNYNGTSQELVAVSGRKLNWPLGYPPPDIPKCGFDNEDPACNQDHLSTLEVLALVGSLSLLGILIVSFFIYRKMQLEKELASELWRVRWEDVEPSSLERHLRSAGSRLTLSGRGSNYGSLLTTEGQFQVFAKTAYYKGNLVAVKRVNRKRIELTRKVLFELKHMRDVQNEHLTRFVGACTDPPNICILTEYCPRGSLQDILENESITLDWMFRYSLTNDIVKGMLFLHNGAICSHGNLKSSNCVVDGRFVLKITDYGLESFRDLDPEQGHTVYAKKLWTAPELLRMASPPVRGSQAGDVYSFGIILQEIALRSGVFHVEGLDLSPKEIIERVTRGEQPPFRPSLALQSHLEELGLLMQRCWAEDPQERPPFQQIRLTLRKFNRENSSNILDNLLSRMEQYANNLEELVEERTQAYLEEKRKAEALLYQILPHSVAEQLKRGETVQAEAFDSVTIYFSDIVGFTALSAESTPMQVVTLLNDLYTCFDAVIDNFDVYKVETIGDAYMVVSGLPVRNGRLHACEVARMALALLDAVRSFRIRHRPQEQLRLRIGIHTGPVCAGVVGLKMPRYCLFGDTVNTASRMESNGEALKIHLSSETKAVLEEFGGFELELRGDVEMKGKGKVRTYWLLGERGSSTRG
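Compound pre-incubated 30 min at room temperature on GloSensor-loaded HEK293 cells stably carrying hNpr1 and the pGS-40F cGMP biosensor. Stimulation uses hNppA at 0.1 nM final; luminescence is taken at baseline and 20 min post-agonist.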
SNCA viab count = counter-screen for SNCA expression inhibitors: cell viability; HEK-293-SNCA-luc viability, GF-AFC fluorescence, 24 h; Potency, µM (titrated, usually from 57.1 µM), inactives show at the top dose activity change, negative = cytotoxicity, usual class: cytotoxic; actives 0.12% (n = 150,000);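 also: 0% = DMSO-treated cells and -100% = medium-only wells without cells; nearly all actives have a fitted effect of over 30% in size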
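Cytotoxicity counterscreen: after 24 h compound treatment of genome-edited SNCA-luciferase HEK-293 cells, live-cell protease substrate GF-AFC read by fluorescence after 30 min; activity scaled between DMSO (0%) and medium-only (-100%), curves Hill-fitted.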
Luciferase inh = blocks purified firefly luciferase enzyme activity | purified P. pyralis luciferase, luminescence, biochemical | AID 1347043 | actives 2.5% (n = 76,000) | P08659 | Potency, µM (doses to about 115 µM), actives largely listed as inhibitors; also: % is scaled to controls: 0 for no effect and ±100 for the full control effect; nearly all actives have a fitted effect of over 65% in size
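Cell-free enzyme assay, 10nM P. pyralis luciferase, luciferin and ATP each at 10uM. Inhibition profiled over a 6-point titration, read as luminescence.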
HEK293 tox = kills HEK 293 cells; HEK 293 viability, ATP luminescence (CellTiter-Glo), 48-72 h; Potency, µM (titrated, usually from 115 µM), for inactives: at the highest dose activity change, negative = cytotoxicity, actives largely listed as inhibitors; actives 6.6% (n = 94,000); AID 1345083; also: % is scaled to controls: 0 for no effect and ±100 for the full control effect; nearly all actives have a fitted effect of over 60% in size
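CellTiter-Glo luminescence (cellular ATP) was read after 48 or 72 hr of compound exposure at 37 degree Celsius. Cells were HEK 293 plated at 250 cells/well.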
NPR1 antag cnf = confirmation of human Npr1 natriuretic peptide receptor antagonists. AID 1347044. Potency, µM (top dose mostly 57.6 µM), for the others: top-dose activity change, negative = inhibition, hits mostly inhibitors. HEK293 hNpr1 cGMP GloSensor luminescence, ANP-stimulated. shares compounds with hNpr1 antagonist. actives 76% (n = 1,400); calls by dose curve; also: nearly all actives have a fitted effect of over 70% in size
NPR2 antag = antagonizes human Npr2, subtype selectivity check | shares compounds with hNpr1 antagonist | actives 67% (n = 1,400) | HEK293 hNpr2 GloSensor cGMP luminescence, CNP-stimulated | Potency, µM (doses to about 57.6 µM), for inactives: at the top dose activity change, negative = inhibition, actives largely listed as inhibitors | AID 1347046; calls by dose curve; also: nearly all actives have a fitted effect of over 70% in size
FLuc counter = inhibits firefly luciferase, false Npr1 antagonist flag. shares compounds with hNpr1 antagonist. purified FLuc enzyme, luminescence, Km substrate. Potency, µM (highest dose often 57.6 µM), for inactives: top-dose activity change, negative = inhibition, usual class: inhibitors. actives 0.7% (n = 1,400); also: 0% is about no effect
GloSensor ctrl = reduces cGMP signal in GloSensor control cells. shares compounds with hNpr1 antagonist. HEK293 GloSensor cGMP, SNP-stimulated, luminescence. Potency, µM (top dose mostly 57.6 µM), for inactives: at the highest dose activity change, negative = inhibition, most hits filed as inhibitors. actives 69% (n = 1,400). AID 1347051; calls by dose curve; also: % is scaled to controls: 0 for no effect and ±100 for the full control effect; nearly all actives have a fitted effect of over 70% in size
The depositor's hits bear a star; i = inactive; ? = inconclusive; · = no result shown; [ ] = another dose, or the depositor's remark. Unless noted, calls follow the shape of the dose curve; as a rule, active = well fitted curve in the direction sought with a large enough effect; inconclusive = small, poorly fitted or top-dose-only effect, or another doubt; inactive = no such curve, though single readings can be large; an effect the other way counts as inactive or inconclusive. Potency is read from the fitted curve at half-maximal effect.

SMILES	SNCA expr inh	NIH3T3 tox	hNpr1 antagonist	SNCA viab count	Luciferase inh	HEK293 tox	NPR1 antag cnf	NPR2 antag	FLuc counter	GloSensor ctrl
O=C(NC1CCN(c2cc(-c3ccc(F)cc3)[nH]n2)CC1)c1cccc2[nH]ccc12	-6%	40µM*	?	-17%	i	40µM*	?	?	-12%	-27%
COc1ccc(C(=O)N2CCC(n3cc(-c4nc(-c5ccccc5)no4)nn3)CC2)cc1	36%	?	?	0%	i	?	22µM*	24µM*	-16%	22µM*
CCn1ncc(C(=O)N[C@@H]2CN(c3ccccn3)C[C@H]2CN(C)C)c1C	14%	2%	1%	-12%	i	i	·	·	·	·
Cc1ccc(C2Cn3nnc(C(=O)N4CCN(C(=O)Cc5cccc(F)c5)CC4)c3CO2)cc1 (stereo not given)	?	3%	11µM*	-15%	i	?	22µM*	22µM*	1%	22µM*
Cc1ccccc1-c1cnc2[nH]cc(CC(=O)Nc3cccnc3)c2c1	-3%[87.6 µM]	?	16µM*	?	i	?	25µM*	31µM*	-3%[86.2 µM]	22µM*
COc1ncccc1-c1cnc2[nH]cc(CC(=O)NC3CCOCC3)c2c1	8%[87.6 µM]	?	1%[70.6 µM]	3%[87.6 µM]	i	?	·	·	·	·
COc1cc(OC)cc(C(=O)N[C@@H]2COCC[C@@H]2Oc2cccc(F)c2)c1	-8%	-23%	-5%	1%	i	1%	·	·	·	·
O=C(N[C@@H]1CCN(Cc2ccc3nsnc3c2)C[C@H]1O)c1cnccn1	-8%	-12%	5%	5%	i	-3%	·	·	·	·
N#Cc1ccc(NCc2cc3n(n2)CCCN(C2CCCCC2)C3)nc1	4%	-18%	-4%	-21%	i	-7%	·	·	·	·
Cc1cc(C(C)Nc2ccccc2C(=O)O)c2nc(N3CCOCC3)cc(=O)n2c1 (stereo not given)	·	·	·	-18%	·	·	·	·	·	·
CCc1noc(CC2CCOC3(CCN(S(=O)(=O)c4cccc(OC)c4)CC3)C2)n1 (stereo not given)	-31%	?	16µM*	-10%	i	?	22µM*	22µM*	-1%	19µM*
COC[C@@H]1[C@H](C(=O)Nc2cc(C)ccc2OC)CCC(=O)N1C	1%	-16%	·	9%	·	1%	·	·	·	·
COc1ccc(CC(=O)N2CCC(Cc3nc(-c4ccc(OC)cc4)no3)CC2)cc1	-14%	?	2.8µM*	-9%	i	?	3.1µM*	3.4µM*	-2%	3.4µM*
CN(C)c1cccc(C(=O)NCC2CCN(c3cc(-c4ccc(F)cc4)[nH]n3)CC2)c1	46%	?	-22%	-7%	?	?	·	·	·	·
CCN1C(=O)CCC2(C(=O)NCCc3c[nH]c4ccc(OC)cc34)CCCC=C12 (stereo not given)	-1%	-15%	-1%	2%	?	-2%	·	·	·	·
CC(C)c1ccc(CC(=O)N2CCCc3ncc(C(=O)Nc4cccnc4)cc32)cc1	1µM*	2.8µM*	1.4µM*	?	i	8.9µM*	3.5µM*	6.3µM*	-10%[86.2 µM]	5µM*
c1ccc(Nc2ncncc2-c2ccoc2)cc1	0%	·	·	2%	·	·	·	·	·	·
CCOc1ccc(CC(=O)N2CCC(Cc3nc(-c4ccc(OC)cc4)no3)CC2)cc1OCC	?	?	16µM*	?	i	?	27µM*	22µM*	0%	24µM*
CC(C)NC(=O)NC1CCN(c2ccc3nnc(-c4ccccc4)n3n2)CC1	·	-31%	·	·	·	-11%	·	·	·	·
Cc1nc2cccnc2n1CC1CCCN(S(=O)(=O)c2ccc(CC(C)C)cc2)C1 (stereo not given)	-40%	?	13µM*	-6%	i	32µM*	22µM*	24µM*	2%	22µM*
O=C(CC1CCCCC1)N1CCC(c2noc(COc3ccc(F)cc3)n2)CC1	-4%	?	7.1µM*	-9%	i	?	12µM*	14µM*	-7%	14µM*
Nc1ncccc1CN1CC[C@@H]2OCC(=O)N(Cc3c[nH]c4ccccc34)[C@H]2CC1	-6%[87.6 µM]	?	-13%[70.6 µM]	-6%[87.6 µM]	i	?	·	·	·	·
COc1ccc(-c2cnc3[nH]cc(CC(=O)Nc4cccnc4)c3c2)cc1	46%[87.6 µM]	?	?	-22%[87.6 µM]	i	71µM*	?	-29%[86.2 µM]	?	-23%[86.2 µM]
CCc1cc(N2CCOC(c3ccc4cc(OC)ccc4c3)C2)nc(C)n1 (stereo not given)	17%	?	11µM*	-2%	i	35µM*	22µM*	22µM*	?	17µM*
Cc1cc(C[C@@H]2COC[C@@H]2NC(=O)Cc2c[nH]c(=O)n(C)c2=O)on1	?	-20%	6%	4%	i	?	·	·	·	·
O=C(NCc1cccnc1)c1ccc2nnc(-c3cccc(C(F)(F)F)c3)n2c1	-16%	?	·	-8%	·	-17%	·	·	·	·
CC(C)Oc1ccc(CN2C[C@@H](CO)[C@H](c3ccncc3)C2)cc1	9%	-15%	11µM*	2%	i	40µM*	?	?	1%	27µM*
CC(C)Cc1cn(CC2CCCN(C(=O)NC3CCCCCC3)C2)nn1 (stereo not given)	?	?	10µM*	-26%	i	?	17µM*	17µM*	1%	12µM*
